Structures are written as SMILES. Calls of active or inactive are those of the source.

From PubChem BioAssay come the findings set out here.

The nature of assay [1]: binders of probe aFSTL3 on microarray, primary screen, stem cell growth factor project, biochemical, small-molecule microarray, fluorescence 635/667 (AID 1064).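 Also: measures binding of the biotinylated anti-FSTL3 antibody to printed compounds.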 The settings on record: higher = more signal.
Assay [2] can be described thus: binders from COS7 lysate, DM2A8 probe, primary screen, torsin A project, cell lysate, small-molecule microarray, fluorescence 635/667 (AID 1065). Conditions: higher = more signal, COS7 lysate expressing mutant human TOR1A.
Assay [3] is described as follows: binders of probe aFGF2 on microarray, primary screen, stem cell growth factor project, biochemical, small-molecule microarray, fluorescence 635/667 (AID 1067).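 Also: measures binding of biotinylated aFGF2 protein to printed compounds on slides; z-score merges feature fluorescence and signal-to-noise across triplicate slides.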 The settings on record: higher = more signal.
A short description of assay [4]: binders of probe aFGF10 on microarray, primary screen, stem cell growth factor project, biochemical, small-molecule microarray, fluorescence 635/667 (AID 1071).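 Also: score merges 667 nm spot intensity and signal to noise from triplicate slides.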 The settings on record: higher = more signal.
Assay [5] has as its target Neurogenic locus notch homolog protein 2 (Homo sapiens) (UniProt Q04721). In words: Notch2 binders on small-molecule microarrays, primary screen, biochemical, small-molecule microarray, 635 nm fluorescence, stem cell growth factors (AID 1073). The settings on record: Notch2 binding, higher = more signal.
Assay [6] has as its target Pro-neuregulin-1, membrane-bound isoform (Homo sapiens) (UniProt Q02297). In words: NRG1 binders on small-molecule microarrays, primary screen, psychiatric disease protein project, biochemical, small-molecule microarray, fluorescence 635/667 (AID 1075).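 Also: score combines 667 nm spot fluorescence with signal to noise.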 The settings on record: NRG1 binding, 635 nm fluorescence, higher = more signal.
For assay [7], the system named is Neuregulin-1 EGF-like domain. In words: binders of neuregulin-1 EGF-like domain, primary screen, biochemical, small-molecule microarray, 635 nm fluorescence (AID 1081).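 Also: binding of the protein to compounds printed on small-molecule microarray slides.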 Conditions: small-molecule microarray binding, higher = more signal.
A short description of assay [8]: FRG1 promoter luciferase signal modulators, primary screen, FRG1 inhibition for FSHD, cell-based, C2C12 myotubes, firefly/Renilla luciferase, luminescence (AID 1084). The settings on record: higher = more signal, called active from +8 up or from −8 down.
A short description of assay [9]: binders of probe aFST on microarray, primary screen, stem cell growth factor project, biochemical, small-molecule microarray, fluorescence 635/667 (AID 1086).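 Also: score merges 667 nm fluorescence with signal-to-noise of each printed compound spot.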 Conditions: higher = more signal.
Assay [10] can be described thus: binders of probe aHhip on microarray, primary screen, stem cell growth factor project, biochemical, small-molecule microarray, fluorescence 635/667 (AID 1087).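 Also: score merges spot fluorescence at 667nm with spot signal to noise ratio.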 Conditions: higher = more signal.
Assay [11] concerns PRMT1 (protein arginine N-methyltransferase 1). In words: PRMT1 binders on small-molecule microarrays, primary screen, biochemical, small-molecule microarray, 635 nm fluorescence (AID 1088).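 Also: binding of Prmt1 protein to compounds spotted on small-molecule microarray slides.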 The settings on record: small-molecule microarray binding, higher = more signal.
Assay [12] in a line: yeast growth modulation, basal conditions, primary screen, YJM789 clinical isolate, OD600, 24 h (AID 1089).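 Also: growth of clinical yeast isolate S. cerevisiae YJM 789 seeded 1000 cells per well; test concentration not given here.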 The settings on record: S. cerevisiae YJM789 growth, higher = more signal, called active from +8 up or from −8 down.
Assay [13] is described as follows: fission yeast growth modulation, primary screen, strain 972, OD600, 24 h, no modulator (AID 1090).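 Also: basal condition with compound alone and no growth modifier present; test concentration not given here.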 The settings on record: S. pombe 972 growth, higher = more signal, called active from +8 up or from −8 down.
Assay [14] can be described thus: S. cerevisiae growth modulation with rapamycin, primary screen, strain BY4716, OD600, 96 h (AID 1091). Also: test concentration not given here. Conditions: higher = more signal, called active from +8 up or from −8 down.
Assay [15] deals with Torsin-1A-interacting protein 2 (Homo sapiens) (UniProt Q8NFQ8). In words: LULL1 binders on small-molecule microarray, primary screen, cell lysate, human LULL1 lysate, 635/667 nm fluorescence (AID 1092).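 Also: probe is lysate of COS7 cells overexpressing human LULL1; score merges per-feature 667 nm fluorescence with signal-to-noise.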 Conditions: hLULL1 lysate binding, 635 nm fluorescence, higher = more signal.
Sequence of Torsin-1A-interacting protein 2 (Homo sapiens) (Q8NFQ8 whole entry, looked up): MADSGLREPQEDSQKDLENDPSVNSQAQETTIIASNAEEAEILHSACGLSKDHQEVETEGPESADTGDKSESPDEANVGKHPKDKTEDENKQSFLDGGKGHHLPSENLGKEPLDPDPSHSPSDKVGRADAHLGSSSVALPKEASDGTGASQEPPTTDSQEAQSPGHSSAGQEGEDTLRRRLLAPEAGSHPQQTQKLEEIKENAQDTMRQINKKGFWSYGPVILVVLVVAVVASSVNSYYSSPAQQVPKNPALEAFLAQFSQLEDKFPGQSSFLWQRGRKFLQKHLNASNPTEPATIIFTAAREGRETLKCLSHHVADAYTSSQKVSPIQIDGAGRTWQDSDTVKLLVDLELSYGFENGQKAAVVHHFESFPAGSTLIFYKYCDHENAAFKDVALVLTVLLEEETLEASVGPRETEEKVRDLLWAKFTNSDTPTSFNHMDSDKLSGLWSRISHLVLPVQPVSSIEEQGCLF
Assay [16] is described as follows: E. coli growth modulation, two-sided OD650, primary screen, E. coli filamentation project, strain DRC41, 24 h (AID 1093).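 Also: MC1000 strain lacking acrAB efflux and sulA so SOS filamentation is blocked; test concentration not given here.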 The settings on record: OD650, 24 h, higher = more signal, called active from +8 up or from −8 down.
Assay [17] in a line: small-molecule microarray binders of probe aLefty2, primary screen, biochemical, biotinylated probe, 635/667 nm fluorescence (AID 1094).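 Also: score merges spot fluorescence near 667 nm with spot signal-to-noise ratio.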 Conditions: higher = more signal.
Assay [18] concerns Noggin (protein binding on small-molecule microarray). In words: Noggin binders on small-molecule microarray, primary screen, biochemical, 635/667 nm fluorescence (AID 1095).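 Also: score merges 667 nm feature fluorescence with signal to noise over triplicate slides.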 Conditions: 635 nm fluorescence, higher = more signal.
The target of assay [19] is Neurogenic locus notch homolog protein 3 (Homo sapiens) (UniProt Q9UM47). In words: NOTCH3 binders on small-molecule microarray, primary screen, biochemical, 635/667 nm fluorescence (AID 1096). Conditions: NOTCH3 binding, 635 nm fluorescence, higher = more signal.
Assay [20] can be described thus: small-molecule microarray binders of probe aEGFR, primary screen, biochemical, biotinylated probe, 635/667 nm fluorescence (AID 1097).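 Also: probe is a biotinylated anti-EGFR antibody binding compounds printed on slides; score combines fluorescence near 667 nm and signal to noise of each spot.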 Conditions: higher = more signal.

Sequence of Neurogenic locus notch homolog protein 2 (Homo sapiens) (Q04721 whole entry, looked up, canonical isoform): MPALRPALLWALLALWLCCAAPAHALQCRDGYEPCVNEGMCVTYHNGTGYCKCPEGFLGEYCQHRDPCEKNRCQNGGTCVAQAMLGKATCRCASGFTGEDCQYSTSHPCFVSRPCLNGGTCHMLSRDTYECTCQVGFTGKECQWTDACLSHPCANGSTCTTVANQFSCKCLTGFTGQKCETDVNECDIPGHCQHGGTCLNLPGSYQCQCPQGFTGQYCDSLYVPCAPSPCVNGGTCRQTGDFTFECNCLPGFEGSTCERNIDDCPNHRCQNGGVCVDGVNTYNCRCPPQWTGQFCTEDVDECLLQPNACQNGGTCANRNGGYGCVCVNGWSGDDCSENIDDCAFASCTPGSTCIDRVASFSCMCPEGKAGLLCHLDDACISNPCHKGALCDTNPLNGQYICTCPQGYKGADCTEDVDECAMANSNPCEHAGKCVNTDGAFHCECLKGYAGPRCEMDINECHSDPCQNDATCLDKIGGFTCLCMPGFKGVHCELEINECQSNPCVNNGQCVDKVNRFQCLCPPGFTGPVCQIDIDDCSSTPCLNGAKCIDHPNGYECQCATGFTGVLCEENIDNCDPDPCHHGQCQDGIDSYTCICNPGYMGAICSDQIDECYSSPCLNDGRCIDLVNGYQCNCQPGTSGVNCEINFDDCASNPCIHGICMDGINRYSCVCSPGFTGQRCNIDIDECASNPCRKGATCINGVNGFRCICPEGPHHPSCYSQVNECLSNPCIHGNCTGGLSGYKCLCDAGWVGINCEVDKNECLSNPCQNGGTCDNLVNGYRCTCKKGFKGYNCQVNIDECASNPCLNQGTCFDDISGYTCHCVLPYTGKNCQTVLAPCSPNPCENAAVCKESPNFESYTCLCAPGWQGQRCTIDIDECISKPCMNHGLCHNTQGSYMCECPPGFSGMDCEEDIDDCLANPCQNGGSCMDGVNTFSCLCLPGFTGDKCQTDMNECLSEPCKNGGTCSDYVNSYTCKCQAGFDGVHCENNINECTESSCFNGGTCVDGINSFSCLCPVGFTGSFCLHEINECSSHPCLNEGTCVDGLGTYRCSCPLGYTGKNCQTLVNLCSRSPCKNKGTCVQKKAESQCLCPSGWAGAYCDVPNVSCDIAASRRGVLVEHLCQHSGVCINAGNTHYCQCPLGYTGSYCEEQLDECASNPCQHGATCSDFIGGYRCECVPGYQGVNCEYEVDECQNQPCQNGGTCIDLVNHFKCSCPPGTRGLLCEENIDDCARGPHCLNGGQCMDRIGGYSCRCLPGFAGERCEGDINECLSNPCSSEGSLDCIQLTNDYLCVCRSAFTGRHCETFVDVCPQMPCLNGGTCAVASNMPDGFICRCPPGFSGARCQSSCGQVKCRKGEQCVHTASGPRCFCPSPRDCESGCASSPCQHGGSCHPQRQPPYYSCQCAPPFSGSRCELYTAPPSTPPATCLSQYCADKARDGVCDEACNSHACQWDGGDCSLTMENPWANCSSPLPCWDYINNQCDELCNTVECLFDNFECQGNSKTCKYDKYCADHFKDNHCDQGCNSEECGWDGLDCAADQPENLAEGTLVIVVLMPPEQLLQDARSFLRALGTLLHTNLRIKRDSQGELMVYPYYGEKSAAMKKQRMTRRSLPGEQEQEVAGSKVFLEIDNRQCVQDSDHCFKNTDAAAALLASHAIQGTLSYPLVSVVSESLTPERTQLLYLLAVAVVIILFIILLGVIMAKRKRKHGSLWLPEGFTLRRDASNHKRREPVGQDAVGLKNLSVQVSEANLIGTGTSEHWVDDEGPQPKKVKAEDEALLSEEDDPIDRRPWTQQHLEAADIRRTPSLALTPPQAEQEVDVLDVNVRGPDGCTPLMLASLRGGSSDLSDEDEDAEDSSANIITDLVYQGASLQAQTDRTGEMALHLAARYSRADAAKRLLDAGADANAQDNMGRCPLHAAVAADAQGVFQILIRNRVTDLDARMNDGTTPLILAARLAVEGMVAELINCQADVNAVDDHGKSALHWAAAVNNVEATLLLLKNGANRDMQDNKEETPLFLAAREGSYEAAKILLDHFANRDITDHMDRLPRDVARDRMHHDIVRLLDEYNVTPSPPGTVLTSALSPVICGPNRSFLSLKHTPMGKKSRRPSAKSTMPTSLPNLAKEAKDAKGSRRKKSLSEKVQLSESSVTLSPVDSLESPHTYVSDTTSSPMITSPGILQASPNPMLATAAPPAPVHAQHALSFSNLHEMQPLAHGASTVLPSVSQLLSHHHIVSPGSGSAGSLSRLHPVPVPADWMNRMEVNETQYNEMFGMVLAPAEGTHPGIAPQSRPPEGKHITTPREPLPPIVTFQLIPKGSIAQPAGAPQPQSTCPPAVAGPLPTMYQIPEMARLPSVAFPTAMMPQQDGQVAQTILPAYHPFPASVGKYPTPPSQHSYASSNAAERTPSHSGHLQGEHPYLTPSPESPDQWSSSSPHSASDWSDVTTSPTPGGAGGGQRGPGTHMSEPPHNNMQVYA
Sequence of Pro-neuregulin-1, membrane-bound isoform (Homo sapiens) (Q02297 whole entry, looked up, the tested form may be a part, canonical isoform): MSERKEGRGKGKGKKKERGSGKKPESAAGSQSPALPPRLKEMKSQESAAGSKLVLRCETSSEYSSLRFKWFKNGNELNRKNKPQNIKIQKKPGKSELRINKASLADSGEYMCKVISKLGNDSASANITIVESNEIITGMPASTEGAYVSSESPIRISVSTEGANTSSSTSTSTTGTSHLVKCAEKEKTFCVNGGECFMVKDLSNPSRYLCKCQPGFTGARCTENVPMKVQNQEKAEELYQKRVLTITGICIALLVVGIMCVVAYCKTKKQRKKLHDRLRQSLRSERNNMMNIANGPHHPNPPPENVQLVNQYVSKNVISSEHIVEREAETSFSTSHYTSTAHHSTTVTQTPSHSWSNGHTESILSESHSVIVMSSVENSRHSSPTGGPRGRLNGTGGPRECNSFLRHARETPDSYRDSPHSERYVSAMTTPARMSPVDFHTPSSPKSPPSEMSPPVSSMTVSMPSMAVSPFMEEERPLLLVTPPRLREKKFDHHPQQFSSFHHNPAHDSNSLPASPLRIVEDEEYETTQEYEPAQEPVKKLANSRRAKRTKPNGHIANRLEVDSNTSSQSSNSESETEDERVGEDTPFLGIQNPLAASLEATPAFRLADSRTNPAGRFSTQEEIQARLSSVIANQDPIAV

`C=C(COC)C(=O)CC[C@H](OC(=O)c1cccnc1)c1ccccc1OCCO`: the composite z-score in [1] was -0.0665; in assay [2], 0.903; in assay [3], -0.0004; in [4], 0.675; in assay [5] it was 0.928; in [6], 0.599. Further, the composite z-score in assay [7] was 1.24; in assay [9], 0.437; in assay [10], -0.236; in assay [11] it was 1.56; in assay [15], 1.47; in [17], 0.157. For the same compound, the composite z-score is 1.15 in [18], 1.15 in assay [19] and -0.0406 in assay [20]. In addition, the z-score in [8] is 0.445 (inactive); in assay [12] it was -2.31 (inactive); in assay [13], -1.57 (inactive); in assay [14], -0.278 (inactive); in [16] it was 0.473 (inactive).
For `COc1ccc([Si](C)(C)[C@@H]2[C@@H](CCO)O[C@]3(C(=O)N(Cc4ccccc4)c4ccc(N(C=O)c5ccccc5)cc43)[C@H]2C)cc1`, the composite z-score in assay [1] is -0.106; in assay [2], 0.255; in [3], -0.133; in [4] it was 0.465; in assay [5], 0.154; in assay [6], 0.359. The composite z-score is 0.979 in assay [7]; -0.176 in [9]; -0.236 in [10]; 1.28 in assay [11]; 1.33 in assay [15]; -0.0479 in assay [17]. Moreover, the composite z-score is 0.0182 in [18], 0.718 in assay [19] and -0.189 in [20]. For the same compound, the z-score was -2.04 (inactive) in assay [8]; 0.697 (inactive) in assay [12]; 1.56 (inactive) in [13]; 7.37 (inactive) in assay [14]; 0.329 (inactive) in assay [16].
On to `C=C(CCCC)C(=O)CC[C@H](OC(C)=O)c1ccc(CO)o1`, for which the composite z-score in assay [1] was -0.282; in [2], 0.0494; in assay [3] it was -0.0985; in assay [4] it was -0.0414; in assay [5], -0.366; in assay [6] it was -0.119. Besides, the composite z-score is 0.798 in assay [7]; -0.402 in assay [9]; -0.0994 in [10]; 1.47 in assay [11]; 0.616 in [15]; -0.0339 in [17]. For the same compound, the composite z-score in assay [18] is 0.53; in assay [19] it was 0.137; in assay [20] it was -0.182. The z-score in [8] was -0.463 (inactive); in [12], 1.04 (inactive); in assay [13], -1.43 (inactive); in assay [14] it was -0.181 (inactive); in assay [16] it was 1.38 (inactive).
Consider `O=C1O[C@@H](c2ccccc2)[C@@H](c2ccccc2)N2[C@@H](c3ccc(O)cc3)[C@]3(C(=O)Nc4ccc(C#CCCO)cc43)[C@@H](C(=O)N3CCCCCCC3)[C@H]12`, for which the composite z-score in [1] was found to be 2.71; in [2] it was 1.72; in [3], 0.442; in assay [4], 0.888; in assay [5] it was 0.347; in assay [6], 1.62. The composite z-score in assay [7] was found to be 1.25; in [9], 2.57; in assay [10] it was 1.64; in assay [11], 1.55; in [15], 3.5; in assay [17] it was 1.26. Also, the composite z-score in [18] is 1.48; in assay [19], 0.939; in assay [20], 0.079. Further, the z-score in [8] is -1.61 (inactive); in assay [12], 0.36 (inactive); in [13] it was 0.67 (inactive); in assay [14], 1.51 (inactive); in [16] it was -0.306 (inactive).
Take `Cc1ccc(S[C@]2(C(=O)NCc3ccccc3)CC(=O)N(Cc3cc(C(F)(F)F)cc(C(F)(F)F)c3)[C@@H]2c2ccc(CO)cc2)cc1`: the composite z-score in assay [1] is -0.989; in assay [2], -0.779; in assay [3], -0.172; in [4] it was -0.596; in assay [5], -0.885; in assay [6], 0.57. In addition, the composite z-score is 0.246 in [7]; -0.0847 in assay [9]; -0.362 in assay [10]; 1.34 in assay [11]; 1.94 in assay [15]; -0.225 in assay [17]. For the same compound, the results for the composite z-score in assay [18], in assay [19] and in assay [20] were 0.0043, -0.132 and -0.325, respectively. Besides, the z-score in [8] was -0.588 (inactive); in assay [12], 1.04 (inactive); in [13], -0.27 (inactive); in assay [14], 0.521 (inactive); in assay [16] it was -0.764 (inactive).
